Source: PubChem BioAssay
TLR4 MyD88 blk: blocks binding of human TLR4 to MyD88 | Cell-based TLR4-MyD88 binding inhibition assay | inhibition, % at 10 µM | hit rate 0.06% among 16,000; in the data active means inhibition above about 45%
rat GALR2 ag: activates the rat galanin receptor 2; activation, % at 10 µM; hit rate 0.5% among 16,000; cell-based GALR2 agonist screen; AID 833; in the data active means activation above about 15%
OPRK1 antag MB: blocks the human kappa opioid receptor, Maybridge compounds; OPRK1 cells, antagonist mode, fluorescence readout; hit rate 0.4% among 16,000; AID 652031; inhibition, % at 9 µM; in the data active means inhibition above about 50%
S1P1 ag: S1P1 (human) receptor agonism; S1P1 agonist cell-based reporter assay; P21453; activation, % at 4.5 µM; hit rate 1.5% among 16,000; in the data active means activation above about 80%
Target sequence (P21453 whole entry, looked up): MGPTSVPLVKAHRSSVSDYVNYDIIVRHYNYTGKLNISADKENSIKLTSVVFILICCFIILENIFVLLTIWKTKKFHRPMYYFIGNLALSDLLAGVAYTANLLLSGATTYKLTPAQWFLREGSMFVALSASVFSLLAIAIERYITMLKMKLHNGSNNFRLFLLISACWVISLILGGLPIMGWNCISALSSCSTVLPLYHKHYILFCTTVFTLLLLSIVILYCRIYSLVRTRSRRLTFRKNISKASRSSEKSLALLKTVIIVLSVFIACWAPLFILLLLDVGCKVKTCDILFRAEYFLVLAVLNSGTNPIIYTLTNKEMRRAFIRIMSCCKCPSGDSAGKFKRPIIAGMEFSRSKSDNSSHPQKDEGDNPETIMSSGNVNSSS
Active calls of the source: *. Shown are actives, neighbours in structure and some others; about 2.1% of the full set was active somewhere.

What do the screens show for `c1ccc(-c2cc3ncnc(NCc4ccc5c(c4)OCO5)c3s2)cc1`?
TLR4 MyD88 blk: -2; rat GALR2 ag: 6; OPRK1 antag MB: 61*; S1P1 ag: 8

How did CCCOc1c(Cl)cc(C(=O)O)cc1Cl do in these assays?
TLR4 MyD88 blk: -1; rat GALR2 ag: -4; OPRK1 antag MB: 14; S1P1 ag: -10

How did COC(=O)c1cnn(-c2ccc(Cl)cc2)c1C=Nc1ccc(C)cc1 do in these assays?
TLR4 MyD88 blk: -5; rat GALR2 ag: 13; OPRK1 antag MB: 3; S1P1 ag: -2

How did N/C(=N/OC(=O)c1ccno1)c1ccc(C(F)(F)F)cc1 do in these assays?
TLR4 MyD88 blk: 9; rat GALR2 ag: -3; OPRK1 antag MB: 6; S1P1 ag: 19

What do the screens show for `Cc1onc(-c2c(F)cccc2Cl)c1C(=O)Oc1ccccc1`?
TLR4 MyD88 blk: -7; rat GALR2 ag: -12; OPRK1 antag MB: 2; S1P1 ag: 95*

What do the screens show for `COCCOc1cc2ncnc(N3CCC(C(=O)O)CC3)c2cc1OCCOC`?
TLR4 MyD88 blk: 7; rat GALR2 ag: -2; OPRK1 antag MB: -21; S1P1 ag: 113*

How did O=C(Nc1cccc(C(F)(F)F)c1)Nc1ccc2nonc2c1 do in these assays?
TLR4 MyD88 blk: -19; rat GALR2 ag: -1; OPRK1 antag MB: -2; S1P1 ag: 59

Results for Cc1cc(F)ccc1NC(=O)c1c(-c2ccccc2Cl)noc1C ?
TLR4 MyD88 blk: -26; rat GALR2 ag: -7; OPRK1 antag MB: -8; S1P1 ag: 18

Results for CN1C2CCC1CC(NC(=O)CSCc1ccc(Cl)cc1Cl)C2 (stereo not drawn) ?
TLR4 MyD88 blk: -11; rat GALR2 ag: 51*; OPRK1 antag MB: 12; S1P1 ag: -2

Results for Cc1ccc(S(=O)(=O)n2nccc2-c2c(C)nc3ccccn23)cc1 ?
TLR4 MyD88 blk: -1; rat GALR2 ag: -7; OPRK1 antag MB: -8; S1P1 ag: 88*

How did COC(=O)c1sc(SC)c(C#N)c1-c1cccc(C(F)(F)F)c1 do in these assays?
TLR4 MyD88 blk: 2; rat GALR2 ag: -8; OPRK1 antag MB: -19; S1P1 ag: 16

How did COC(=O)c1ccc([N+](=O)[O-])c(Oc2ccc(Cl)cc2Cl)c1 do in these assays?
TLR4 MyD88 blk: -5; rat GALR2 ag: -9; OPRK1 antag MB: -11; S1P1 ag: 71

Results for C=CCn1c(-c2sc3nnc(-c4ccccc4)c(-c4ccccc4)c3c2N)n[nH]c1=S ?
TLR4 MyD88 blk: -5; rat GALR2 ag: 11; OPRK1 antag MB: 57*; S1P1 ag: 63

Results for CSc1nc(N)nc(-c2cccs2)c1C#N ?
TLR4 MyD88 blk: 21; rat GALR2 ag: -4; OPRK1 antag MB: -16; S1P1 ag: -12

Results for CCOC(=O)C1=C(CC(=O)Nc2ccc(OC)cc2)C(=O)N(c2ccc(F)cc2)C1C (stereo not drawn) ?
TLR4 MyD88 blk: -3; rat GALR2 ag: 1; OPRK1 antag MB: -1; S1P1 ag: 7

How did O=C(Nc1ccc(Cl)cc1Cl)c1cc([N+](=O)[O-])cc2c1-c1ccc([N+](=O)[O-])cc1C2=O do in these assays?
TLR4 MyD88 blk: -4; rat GALR2 ag: -11; OPRK1 antag MB: 53*; S1P1 ag: 22

How did Cn1sc(=O)c2cc(S(=O)(=O)Nc3ccccc3N3CCCCC3)ccc21 do in these assays?
TLR4 MyD88 blk: -7; rat GALR2 ag: 16*; OPRK1 antag MB: 14; S1P1 ag: -3

What do the screens show for `CCOC(=O)C1CCN(c2ccccc2CN2CCN(c3ccccc3OCC)CC2)CC1`?
TLR4 MyD88 blk: 5; rat GALR2 ag: -5; OPRK1 antag MB: -1; S1P1 ag: -1

Results for CN1c2ccsc2C(=O)/C(=N\Nc2cccc(C(F)(F)F)c2)S1(=O)=O ?
TLR4 MyD88 blk: 11; rat GALR2 ag: -8; OPRK1 antag MB: -4; S1P1 ag: 87*

Results for CN(CCC#N)c1ccc(C=NCCCN=Cc2ccc(N(C)CCC#N)cc2)cc1 ?
TLR4 MyD88 blk: 5; rat GALR2 ag: -1; OPRK1 antag MB: -11; S1P1 ag: 101*
